14 compounds from PubChem BioAssay (EPA / NIEHS) can be followed below.

Values joined by “and” are separate entries in the source; they are usually repeats but may differ in a detail not shown here. Equal entries are not always repeated. The source holds several records for some structures; these can differ, active in one and inactive in another. Active and inactive are the calls of the source. The calls were made as follows: active = hit-call score of the fitted dose curve at least 0.9, where 1 is the maximum; inactive = score below 0.9.

As usually defined, the AC50 is the midpoint of the concentration-response curve, whichever way the signal moves.

What all share (conditions): primary human HUVEC with PBMC; actives raise or lower the signal
Read-out in test [1]: Interleukin-1 alpha (IL1a), IL1A (gene 3552)
The experiment in a line: BSK_LPS_IL1a: BioMAP Diversity Plus: LPS Assay for Interleukin-1 alpha (IL1a) Biomarker Activity (AID 2283080). In short, it runs like this:
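Human umbilical vein endothelial cells co-cultured with PBMC and stimulated with LPS; IL-1a measured by ELISA 24 h after dosing. Bidirectional fitting against DMSO; cytotoxicity checked by SRB staining in parallel cultures.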

Read-out in test [2]: Monocyte Chemoattractant Protein-1 (MCP1), CCL2 (gene 6347)
Nature of the test: BSK_LPS_MCP1: BioMAP Diversity Plus: LPS Assay for Monocyte Chemoattractant Protein-1 (MCP1) Biomarker Activity (AID 2283081).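 As to AC50: secreted MCP-1 protein quantified by ELISA in culture supernatant.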 The procedure, abridged: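 Human umbilical vein endothelial cells co-cultured with PBMC, LPS-stimulated; secreted MCP-1 measured by ELISA 24 h after compound addition. Bidirectional curve fitting against DMSO baseline; SRB total-protein staining in parallel cultures for cytotoxicity.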

The nature of test [3]: BSK_LPS_PGE2: BioMAP Diversity Plus: LPS Assay for Prostaglandin E2 (PGE2) Biomarker Activity (AID 2283082). The procedure, abridged: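 HUVEC plus PBMC co-culture stimulated with LPS; secreted PGE2 quantified by ELISA 24 h after chemical dosing. Activity fitted bidirectionally against DMSO as negative control and baseline; parallel SRB total-protein staining served as cytotoxicity check.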

Read-out in test [4]: Tissue Factor, F3 (gene 2152)
The experiment in a line: BSK_LPS_TissueFactor: BioMAP Diversity Plus: LPS Assay for Tissue Factor Biomarker Activity (AID 2283084). In short, it runs like this: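 Human umbilical vein endothelial cells co-cultured with PBMC were dosed with compound. Cell-surface CD142 was measured by ELISA 24 h later. Activity was fitted bidirectionally against DMSO, with SRB total-protein staining in parallel cultures for cytotoxicity.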

Read-out in test [5]: Tumor necrosis factor (Homo sapiens) (UniProt P01375)
The experiment in a line: BSK_LPS_TNFa: BioMAP Diversity Plus: LPS Assay for Tumour Necrosis Factor alpha (TNFa) Biomarker Activity (AID 2283085).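 As to AC50: TNFa protein level quantified by ELISA in the co-culture.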 The procedure, abridged:
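Human umbilical vein endothelial cells co-cultured with PBMC were exposed to test chemical and TNFa measured by ELISA 24 h after dosing. Bidirectional curve fitting was done relative to DMSO as negative control and baseline.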

Read-out in a further test: CD38, CD38 (gene 952)
The experiment in a line: BSK_SAg_CD38: BioMAP Diversity Plus: SAg Assay for CD38 Biomarker Activity (AID 2283087). In short, it runs like this:
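Fluorescence ELISA of cell-surface CD38 served as the read-out, with either increase or decrease fitted against DMSO controls. Cells were a human umbilical vein endothelium plus PBMC co-culture under SEB/TSST-1 stimulation, measured 24 h after dosing.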

Read-out in the next test: CD40, CD40 (gene 958)
The experiment in a line: BSK_SAg_CD40: BioMAP Diversity Plus: SAg Assay for CD40 Biomarker Activity (AID 2283088). In short, it runs like this:
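HUVEC plus PBMC co-culture, superantigen-activated, with CD40 read by ELISA 24 h after dosing. Curves fitted in both directions against DMSO. Overt cytotoxicity checked by parallel SRB total-protein staining.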

Read-out in a further test: CD69, CD69 (gene 969)
Nature of the test: BSK_SAg_CD69: BioMAP Diversity Plus: SAg Assay for CD69 Biomarker Activity (AID 2283089).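 As to AC50: cell surface CD69 protein quantified by ELISA with fluorescence detection.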 The procedure, abridged:
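ELISA, fluorescence read-out: CD69 on human umbilical vein endothelial cell + PBMC co-culture, 24 h post-dosing. Gain or loss of signal fitted bidirectionally against DMSO baseline.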

Read-out in test [6]: Macrophage colony-stimulating factor (MCSF), CSF1 (gene 1435)
Nature of the test: BSK_LPS_MCSF: BioMAP Diversity Plus: LPS Assay for Macrophage colony-stimulating factor (MCSF) Biomarker Activity (AID 2283083). The procedure, abridged: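 HUVEC–PBMC co-culture, M-CSF measured by ELISA 24 h after chemical dosing. Fitted in both directions relative to DMSO as negative control; overt cytotoxicity assessed by SRB total-protein staining in parallel cultures.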

Read-out in test [7]: Vascular cell adhesion molecule 1 (VCAM1), VCAM1 (gene 7412)
The experiment in a line: BSK_LPS_VCAM1: BioMAP Diversity Plus: LPS Assay for Vascular cell adhesion molecule 1 (VCAM1) Biomarker Activity (AID 2283086). The procedure, abridged:
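Human umbilical vein endothelial cells co-cultured with peripheral blood mononuclear cells under LPS stimulation were exposed to test chemical for 24 h. VCAM-1 levels were then measured by ELISA, with bidirectional curve fitting relative to DMSO as negative control and baseline.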

Chain of Tumor necrosis factor (Homo sapiens) (P01375 whole entry, looked up): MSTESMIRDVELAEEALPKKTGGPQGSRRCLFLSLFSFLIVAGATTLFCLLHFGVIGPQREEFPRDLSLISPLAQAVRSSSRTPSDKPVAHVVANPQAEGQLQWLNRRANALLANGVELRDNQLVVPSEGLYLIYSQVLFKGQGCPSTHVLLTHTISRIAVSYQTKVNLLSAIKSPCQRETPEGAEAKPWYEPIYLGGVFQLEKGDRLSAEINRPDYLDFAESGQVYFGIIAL

As for `CCCCCCCCCCCC(=O)N(C)CC(=O)O`, the outcome in test [1] is “inactive”; in test [2], “inactive”; in test [3] it was “inactive”; in [4], “inactive”; in test [5] it was “inactive”; with CD38, CD38 (gene 952) it was “inactive”. Also, the outcome in the test with CD40, CD40 (gene 958) is “inactive”; in the test with CD69, CD69 (gene 969) it was “inactive”. Further, in test [3], the AC50 was 5.24 µM (active).

In the case of `CCCC(C)C(=O)OCC` (stereo not drawn), the result in test [1], in [2], in test [3], in [6], in test [4] and in test [5] was inactive. The outcome is “inactive” in the test with CD38, CD38 (gene 952); “inactive” with CD40, CD40 (gene 958); “inactive” with CD69, CD69 (gene 969).

Take `CCOC(=O)C1=NN(c2ccc(Cl)cc2Cl)C(C)(C(=O)OCC)C1` (stereo not drawn): the outcome in test [1] is “inactive”; in test [2], “inactive”; in [6], “inactive”; in test [4], “inactive”; in [5] it was “inactive”; with CD38, CD38 (gene 952), “inactive”. Moreover, the outcome with CD40, CD40 (gene 958) is “inactive”; with CD69, CD69 (gene 969), “inactive”. Further, the AC50 in test [3] was 8.97 µM (active).

As to `COc1ccc(C(=O)/C(Br)=C\C(=O)O)cc1`, the AC50 in test [1] was 20 µM (active) and 17 µM (active); in [2] it was 31.3 µM (active) and 27.4 µM (active); in test [3], 7.75 µM (active) and 6.87 µM (active); in test [6], 12.8 µM (active) and 20 µM (active); in test [4], 20 µM (active) and 14.1 µM (active); in test [5] it was 14.3 µM (active) and 28.4 µM (active). Moreover, the AC50 in test [7] is 20 µM (active); with CD38, CD38 (gene 952), 22.3 µM (active) and 20 µM (active); in the test with CD40, CD40 (gene 958), 20 µM (active) and 23.6 µM (active); with CD69, CD69 (gene 969), 15.6 µM (active) and 15.7 µM (active).

With `CC1(C)CC(O)CC(C)(C)N1[O]`, the result in [1], in test [2], in [3], in [4], in test [5] and in test [7] was inactive. Besides, the outcome with CD38, CD38 (gene 952) was “inactive”; in the test with CD40, CD40 (gene 958), “inactive”; with CD69, CD69 (gene 969) it was “inactive”.

As to `CCOC(=O)C1=NOC(c2ccccc2)(c2ccccc2)C1`, the result in test [1], in test [2], in test [3], in test [6], in test [4] and in test [5] was inactive. In addition, the outcome is “inactive” with CD38, CD38 (gene 952); “inactive” with CD40, CD40 (gene 958); “inactive” with CD69, CD69 (gene 969).

Regarding `CC(C)C(=O)OCCc1ccccc1`, the result in test [1], in test [2], in test [3], in test [4], in test [5] and in test [7] was inactive. The outcome with CD38, CD38 (gene 952) is “inactive”; in the test with CD40, CD40 (gene 958), “inactive”; with CD69, CD69 (gene 969), “inactive”.

For `CC(Cl)COP(=O)(OCC(C)Cl)OCC(C)Cl` (stereo not drawn), the outcome is “inactive” in [1]; “inactive” in [2]; “inactive” in test [3]; “inactive” in test [6]; “inactive” in test [4]; “inactive” in the test with CD38, CD38 (gene 952). Further, the outcome with CD40, CD40 (gene 958) is “inactive”; in the test with CD69, CD69 (gene 969), “inactive”. Further, the AC50 in test [5] was 1.31 µM (active).

As for `CC=C(C)C=CC=C(C)C`, the result in test [1], in test [2], in test [3], in [4] and in test [5] was inactive. Besides, the AC50 in [7] is 20 µM (active); with CD38, CD38 (gene 952), 13.7 µM (active); with CD40, CD40 (gene 958), 6.97 µM (active); with CD69, CD69 (gene 969) it was 18.7 µM (active).

Regarding `c1ccc(Nc2cccc3ccccc23)cc1`, the AC50 in test [1] was 34.1 µM (active) and 34.7 µM (active); in test [2], 27.8 µM (active) and 29.1 µM (active); in [3] it was 2.88 µM (active) and 2.19 µM (active); in test [6], 31.2 µM (active) and 16.1 µM (active); in test [5] it was 31.6 µM (active) and 29.9 µM (active); in the test with CD38, CD38 (gene 952), 30.4 µM (active) and 31.1 µM (active). For the same compound, the AC50 was 28.9 µM (active) and 26.5 µM (active) with CD40, CD40 (gene 958); 30.4 µM (active) and 33.2 µM (active) with CD69, CD69 (gene 969). Also, the outcome in [4] was inactive.

On to `C=C(C)C(=O)OCCCCCCCCCCCC`, for which the outcome is “inactive” in test [1]; “inactive” in test [2]; “inactive” in [3]; “inactive” in test [6]; “inactive” in test [4]; “inactive” with CD38, CD38 (gene 952). Moreover, the outcome is “inactive” with CD40, CD40 (gene 958) and “inactive” with CD69, CD69 (gene 969). Further, the AC50 in test [5] was 32.6 µM (active).

For `Nc1cccc(N)n1`, the outcome in test [1], in test [2], in [3], in [6], in [4] and in [5] was inactive. The outcome was “inactive” with CD38, CD38 (gene 952); “inactive” with CD40, CD40 (gene 958); “inactive” with CD69, CD69 (gene 969).

Regarding `Clc1cc(Cl)c(Cl)c(Cl)c1Cl`, the AC50 in [1] is 16.2 µM (active). The outcome in [2] is “inactive”; in test [3], “inactive”; in test [4], “inactive”; in [5], “inactive”; in [7] it was “inactive”; with CD38, CD38 (gene 952) it was “inactive”. In addition, the outcome with CD40, CD40 (gene 958) was “inactive”; in the test with CD69, CD69 (gene 969), “inactive”.

Take `CCCCCCCO`: the outcome in test [1], in test [2], in [3], in test [6], in test [4] and in [5] was inactive. Moreover, the outcome in test [7] was “inactive”; in the test with CD38, CD38 (gene 952), “inactive”; with CD40, CD40 (gene 958), “inactive”; with CD69, CD69 (gene 969), “inactive”.
